# Bioassay records (PubChem BioAssay)
# Most compounds without a hit are left out; they make up all but 2.5% or so of the library.
# POLB inh: qHTS Assay for Inhibitors of DNA Polymerase Beta. P06746. actives 1.3% (n = 340,000). Pol beta primer extension/strand displacement, fluorescence kinetic. Potency, µM (series often up to 114 µM), inactives show at the highest dose activity change, negative = inhibition, actives largely listed as inhibitors; also: % is scaled to controls: 0 for no effect and ±100 for the full control effect
#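 Kinetic readout of DNA synthesis with strand displacement by Pol beta. Compound and 10 nM enzyme sit 15 min at room temperature; 50 nM substrate starts the reaction, read immediately and at 10 min.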
# Pol eta inh-1: qHTS for Inhibitors of Polymerase Eta; recombinant Pol eta, fluorescent DNA replication assay; Potency, µM (titrated, usually from 114 µM), without a hit: at the highest dose activity change, negative = inhibition, usual class: inhibitors; actives 1.2% (n = 390,000); also: % is scaled to controls: 0 for no effect and ±100 for the full control effect
#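 Pol eta (10 nM) was preincubated with compounds for 15 min at room temperature, after which fluorescent replication substrate (50 nM final) was added to start the reaction. Fluorescence was read kinetically at 0 and 10 min.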
# L3MBTL1 block: qHTS Assay for the Inhibitors of L3MBTL1; Lethal(3)malignant brain tumor-like protein 1 (Homo sapiens), Q9Y468; AlphaScreen L3MBTL1–H3K9me1 peptide binding; Potency, µM (doses to about 57.1 µM), without a hit: at the highest dose activity, negative = inhibition, usual class: inhibitors; actives 0.66% (n = 230,000); AID 485360, 2010; also: % is scaled to controls: 0 for no effect and ±100 for the full control effect; nearly all actives have a fitted effect of over 60% in size
#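 Read-out is AlphaScreen signal from streptavidin donor and nickel chelate acceptor beads (10 ug/mL final each) bridging L3MBTL1 (50 nM) and biotinylated K9-monomethylated H3(1-15) peptide (75 nM), after 30 min compound exposure at room temperature.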
# POLI inh: qHTS for Inhibitors of Polymerase Iota | Pol iota fluorescent replication assay, 10 min | Potency, µM (series often up to 115 µM), for the others: top-dose activity, negative = inhibition, most hits filed as inhibitors | actives 1% (n = 390,000) | AID 588590, 2011
#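 Fluorescent replication assay read twice, at 0 min and 10 min after adding 50 nM (final) substrate. Enzyme (10 nM) and compounds were first incubated 15 min at room temperature; enzyme-free buffer wells were negative controls.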
# Pol kappa inh-1: qHTS for Inhibitors of Polymerase Kappa | DNA polymerase kappa (Homo sapiens), Q9UBT6 | purified Pol kappa, fluorescent DNA synthesis assay, 10 min | Potency, µM (doses to about 107 µM), without a hit: at the highest dose activity, negative = inhibition, hits mostly inhibitors | actives 0.53% (n = 400,000) | AID 588579, 2011; also: % is scaled to controls: 0 for no effect and ±100 for the full control effect
#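 Kinetic fluorescence screen: compound preincubated 15 min RT with 10 nM enzyme; 50 nM substrate (final) initiates; reads at 0/10 min.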
# APEX1 inh: qHTS Assay for Inhibitors of the Human Apurinic/apyrimidinic Endonuclease 1 (APE1); Potency, µM (doses to about 65.8 µM), for inactives: at the top dose activity change, negative = inhibition, hits mostly inhibitors; recombinant APE1, TAMRA/BHQ-2 abasic DNA cleavage fluorescence; actives 0.35% (n = 350,000); DNA repair nuclease/redox regulator APEX1 (Homo sapiens), P27695;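 also: plate controls were vehicle for no effect and reference inhibitor for full effect; nearly all actives have a fitted effect of over 55% in size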
#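 Step 1: APE1 (0.75 nM) with compound, 15 min RT. Step 2: add 50 nM fluorophore/quencher THF duplex. Step 3: three fluorescence reads 60 s apart (525/598 nm); read 3 minus read 1 = reaction progress.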
# PGK validate: qHTS for inhibitors of Phosphogylcerate Kinase: Hit Validation Screen; actives 79% (n = 500); TbPGK coupled GAPDH assay, Kinase-Glo luminescence; shares compounds with Pol kappa inh-1; Potency, µM (top dose mostly 57.5 µM), without a hit: top-dose activity change, negative = inhibition, usual class: inhibitors; AID 686980, 2013; also: % is scaled to controls: 0 for no effect and ±100 for the full control effect; nearly all actives have a fitted effect of over 65% in size
# Pol iota confirm: qHTS for Inhibitors of Polymerase Iota: Confirmatory Assay for Cherry-picked Compounds. AID 720496, 2013. shares compounds with Pol kappa inh-1. Pol iota primer extension, TAMRA/BHQ fluorescence. Potency, µM, usual class: inhibitors. actives 77% (n = 1,500)
# Pol kappa inh-2: qHTS for Inhibitors of Polymerase Kappa: Confirmatory Assay for Cherry-picked Compounds. purified Pol-kappa, fluorescent strand-displacement substrate. shares compounds with Pol eta inh-1. Potency, µM, usual class: inhibitors. actives 76% (n = 920). AID 720501, 2013
# Pol eta inh-2: qHTS for Inhibitors of Polymerase Eta: Confirmatory Assay for Cherry-picked Compounds; Potency, µM, hits mostly inhibitors; actives 64% (n = 2,600); Pol eta primer extension, TAMRA/BHQ fluorescence, 10 min; shares compounds with Pol eta inh-1
# * hit, by the source's call; ? = inconclusive; nt = no result shown; ! = not confirmed by another sample; [ ] = remark or other dose. Calls follow the shape of the dose curve; as a rule, active = well fitted curve in the direction sought with a large enough effect; inconclusive = small, poorly fitted or top-dose-only effect, or another doubt; inactive = no such curve, though single readings can be large; an effect the other way counts as inactive or inconclusive. Potency is read from the fitted curve at half-maximal effect.
SMILES,POLB inh,Pol eta inh-1,L3MBTL1 block,POLI inh,Pol kappa inh-1,APEX1 inh,Pol iota confirm,Pol kappa inh-2,Pol eta inh-2,others
Cc1ccc(C)c(OCCCn2c(-c3ccc(Cl)cc3)nc3ccccc3c2=O)c1,25%,-4%,nt,14%,11%,nt,nt,nt,nt,
Cc1[nH]c(C)c(S(=O)(=O)Nc2cccc(Cl)c2C)c1C(=O)N1CCCCC1,-1%,-14%,nt,22%,2%,34%,nt,nt,nt,
Cc1cccn2c(=O)c3cc(C(=O)NC4CCCC4)c(=N)n(Cc4ccc(F)cc4)c3nc12,13%,-10%,nt,36%,9%,8%,nt,nt,nt,
O=C(O)c1ccc(S(=O)(=O)N[C@H](Cc2ccccc2)C(=O)O)cc1,nt,nt,nt,nt,nt,-10%,nt,nt,nt,
Cc1ccccc1NN=Nc1nc2c([nH]1)c(=O)n(C)c(=O)n2C,14%,-2%,-1%,28%,4%,4%,nt,nt,nt,
O=C1C=CC(=O)c2c(O)c(N3CCN(CCO)CC3)c(Cl)c(O)c21,nt,1.8µM*,nt,5.6µM*,22µM*,nt,3.4*,17*,17*,
Cn1c2ccccc2c2cc(/C=N/NC(=O)c3cc(O)ccc3O)ccc21,10µM*,10µM*,nt,10µM*,50µM*,-44%,?,nt,54*,
Cc1cccc(NC(=O)CN2C(=O)N/C(=C\c3ccccc3OCc3ccc(C(=O)O)cc3)C2=O)c1,50µM*,?,nt,?,?,77%,75*,nt,nt,
COc1ccc(C2NC(=O)N(C)C3=C2C(=O)N(c2ccc(F)cc2)C3)cc1 (stereo not drawn),0%,-7%,nt,19%,-4%[60.1 µM],nt,nt,nt,nt,
CCCCC/C=C\C/C=C\C/C=C\CCCCC(=O)O,nt,20µM*,?,40µM*,50µM*!,-16%,67*,21*,30*,
Oc1ccc(CN2CCCCC2)c2cccnc12,0%,10%,?,-3%,-3%,4%,nt,nt,nt,
Cc1cc(CC(=O)O)c2oc(-c3ccoc3)cc(=O)c2c1,nt,8.9µM*,nt,?,40µM*,nt,34*,nt,7.6*,
Cc1nc(SC(C)C(=O)Nc2cccc(C(F)(F)F)c2)c2c(C)c(C(=O)O)sc2n1 (stereo not drawn),?,?,nt,7%,?,3%,34*,nt,nt,
